Measured values reported in PubChem BioAssay AID1159580 (chemical genetic matrix, 2015).
The campaign covered roughly 5,500 compounds. About 2,000 (36%) were called active. Not shown: some 18% with an inconclusive outcome. Cut-off read from the data, not from the text of the source: active = normalized growth mostly below about 0.91 (no sharp cut-off); inconclusive = no clear call, values can overlap the other calls; inactive = mostly above about 0.92. Some of the results follow.

Assay: chemical genetic growth profiling, strain panel (AID 1159580);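 note: tested at 20 µM; growth read once vehicle control cultures reached saturation at 30 °C; 1 = growth at the plate median or of vehicle wells; lower values mean less growth of the strain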
Conditions: S. cerevisiae deletion strains, growth OD

Measured: normalized growth

Cc1cn([C@H]2C=C[C@@H](CO)O2)c(=O)[nH]c1=O
inactive: locus YAL040C, strain CLN3, active compounds read low 0.999 | locus YCL061C, strain MRC1 (second series), active compounds read low 1.01 | locus YDR363W, strain ESC2, active compounds read low 0.976 | locus YER002W, strain NOP16, active compounds read low 1 | locus YGR078C, strain PAC10, active compounds read low 1.02 | locus YMR263W, strain SAP30, active compounds read low 0.998 | locus YMR307W, strain GAS1, active compounds read low 0.994 | locus YNL175C, strain NOP13, active compounds read low 0.993 | locus YNL197C, strain WHI3, active compounds read low 0.995 | locus YNL224C, strain SQS1, active compounds read low 1 | locus YNL322C, strain KRE1, active compounds read low 0.994 | locus YOR083W, strain WHI5 (second series), active compounds read low 1.06 | locus YPL055C, strain LGE1, active compounds read low 0.974 | locus YPL241C, strain CIN2, active compounds read low 1
